Screens deposited in PubChem BioAssay by National Center for Advancing Translational Sciences (NCATS).
GALK inhibitor = inhibitors of human galactokinase; P51570; Purified GALK, Kinase-Glo residual ATP luminescence; Potency, µM (top dose mostly 57.5 µM), actives largely listed as inhibitors; 270,000 tested, 0.007% active; AID 1868
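Kinase-Glo Plus luminescence measured ATP left after a 1 h room-temperature reaction. The reaction used 5 nM GALK, 100 uM galactose and 35 uM ATP at pH 8.0 (20 mM HEPES, 5 mM MgCl2, 60 mM NaCl, 1 mM DTT, 0.01% BSA).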
TrxR1 substrate = rat thioredoxin reductase 1 substrate activity; purified TrxR1 substrate turnover, NADPH consumption readout; Potency, µM (titrated, usually from 114 µM); 390,000 tested, 0.01% active; also: nearly all actives have a fitted effect of over 50% in size
Target sequence (O89049 whole entry, looked up): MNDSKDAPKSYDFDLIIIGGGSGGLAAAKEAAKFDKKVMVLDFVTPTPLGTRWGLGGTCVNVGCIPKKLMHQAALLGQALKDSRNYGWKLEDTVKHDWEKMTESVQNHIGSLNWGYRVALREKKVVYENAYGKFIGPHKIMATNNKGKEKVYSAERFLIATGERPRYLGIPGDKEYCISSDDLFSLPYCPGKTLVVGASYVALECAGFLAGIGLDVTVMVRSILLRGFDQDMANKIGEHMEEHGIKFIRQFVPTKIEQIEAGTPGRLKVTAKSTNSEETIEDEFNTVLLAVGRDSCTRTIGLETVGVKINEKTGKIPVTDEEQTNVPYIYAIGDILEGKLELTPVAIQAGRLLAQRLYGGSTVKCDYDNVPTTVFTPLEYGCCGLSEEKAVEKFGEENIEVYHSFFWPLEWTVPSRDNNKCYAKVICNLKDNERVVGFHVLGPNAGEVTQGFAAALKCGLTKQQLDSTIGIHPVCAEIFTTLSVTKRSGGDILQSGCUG
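Rat TrxR1, dispensed at 90 nM, was prereduced with 400 uM NADPH (final) for 5 min at ~22 deg C, then incubated with compound 15 min before 400 uM selenite. A first-read NADPH fluorescence drop versus no-compound background flagged substrates.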
PKM2 activator = increases activity of human pyruvate kinase M2; P14618; purified PKM2, Kinase-Glo ATP luminescence, activation; response scale: 0% is enzyme alone, no compound; Potency, µM (highest dose often 57.5 µM), most hits filed as activators; 260,000 tested, 0.34% active; AID 1631; also: nearly all actives have a fitted effect of over 55% in size
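Purified hPK-M2 (>95% pure) converted ADP (0.1 mM final) to ATP with 0.5 mM PEP in 50 mM imidazole pH7.2, KCl, MgCl2, Tween 20, BSA; 1 h at room temperature. ATP detected by Kinase-Glo luminescence.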
IDH1 R132H inh = human IDH1 R132H inhibition; AID 602179; 390,000 tested, 0.093% active; IDH1-R132H enzyme, NADPH consumption, diaphorase/resazurin fluorescence; Potency, µM (titrated, usually from 76.6 µM), most hits filed as inhibitors; also: nearly all actives have a fitted effect of over 65% in size
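IDH1-R132H (0.5 ug/mL) preincubated 30 min with compound, then NADPH (0.016 mM) and alpha-KG (2 mM) added; 80 min at RT, pH 7.5. Remaining NADPH coupled via diaphorase/resazurin to fluorescence (540/590 nm); concentration-response curves normalized to no-enzyme control.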
rTrxR1 inhibitor = inhibitors of rat thioredoxin reductase 1; AID 588453; O89049; Potency, µM (top dose mostly 114 µM), actives largely listed as inhibitors; recombinant rTrxR1, NADPH fluorescence consumption, selenite substrate; 390,000 tested, 1% active; also: nearly all actives have a fitted effect of over 65% in size
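Rat TrxR1 (90 nM in the dispensed reagent) was pre-reduced with 400 uM NADPH for 5 min at room temperature, then incubated with compound for 15 min. After 400 uM selenite was added, NADPH fluorescence (Ex 340/Em 450 nm) was followed for 8 min.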
Apoferritin bind = candidate novel general anesthetic via apoferritin binding | P02791 | apoferritin/1-aminoanthracene competitive binding, fluorescence | Potency, µM (top dose mostly 77.5 µM), hits mostly inhibitors | 350,000 tested, 0.074% active | AID 485281; also: nearly all actives have a fitted effect of over 20% in size
Target sequence (P02791 2-175 limits assumed): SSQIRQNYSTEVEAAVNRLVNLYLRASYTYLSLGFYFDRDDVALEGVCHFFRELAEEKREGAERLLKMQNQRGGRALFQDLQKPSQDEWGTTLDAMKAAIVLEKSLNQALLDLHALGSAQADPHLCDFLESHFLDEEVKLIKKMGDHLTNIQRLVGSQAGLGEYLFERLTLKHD
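Read-out: endpoint 1-AMA fluorescence, excitation 380 nm and emission 535 nm, after compounds sit 10 min at room temperature with 10 uM horse-spleen apoferritin in 50% saturated 1-AMA/PBS. Values come from four-parameter Hill fits.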
Numbers stand for hits; [ ] = remark or other dose. The list is not random: actives were taken first. Their share in the collection is about 1.3%. Calls follow the shape of the dose curve; as a rule, active = well fitted curve in the direction sought with a large enough effect; inconclusive = small, poorly fitted or top-dose-only effect, or another doubt; inactive = no such curve, though single readings can be large; an effect the other way counts as inactive or inconclusive.

O=C(Nc1ccccc1OCc1cc(=O)n2ccccc2n1)Nc1ccccc1C(F)(F)F was read as TrxR1 substrate inactive, IDH1 R132H inh inactive, rTrxR1 inhibitor inactive and Apoferritin bind inactive.
For O=C(NCCc1csc(-c2ccc(F)cc2)n1)c1cccs1 the results were TrxR1 substrate inactive, IDH1 R132H inh inactive, rTrxR1 inhibitor inactive and Apoferritin bind inactive.
Screening Cc1ccccc1N1CCN(S(=O)(=O)CC23CCC(CC2NC(=O)C(N)CCS(C)(=O)=O)C3(C)C)CC1 (configuration not stated) returned Apoferritin bind inactive.
O=[N+]([O-])c1cc([N+](=O)[O-])c2nonc2c1Nc1ccc(O)cc1 was read as GALK inhibitor inactive, TrxR1 substrate inactive, PKM2 activator inactive[11.5 µM], IDH1 R132H inh inactive, rTrxR1 inhibitor 28.2µM and Apoferritin bind inactive.
CCOC(=O)c1cccc(NC(=O)Cn2c(=O)nc(-c3ccccc3F)c3cc(Cl)ccc32)c1 was read as TrxR1 substrate inactive, IDH1 R132H inh inactive, rTrxR1 inhibitor inactive and Apoferritin bind inactive.
For Cc1ccc(CSc2nnc(-c3ccc(NC(=O)CCc4ccccc4)cc3)n2C)cc1 the results were TrxR1 substrate inactive and rTrxR1 inhibitor inactive.
`COc1ccc(C2=CC3=C(Br)C(=O)C(C)(OC(=O)c4cccs4)C(=O)C3=CO2)cc1` (configuration not stated) gave TrxR1 substrate inactive, IDH1 R132H inh inactive and rTrxR1 inhibitor 50µM.
Screening CCOC(=O)C1=C(c2ccc(OC)cc2)OC(N)=C(C#N)C1c1cccnc1 (configuration not stated) returned GALK inhibitor inactive, TrxR1 substrate inactive, PKM2 activator inactive, IDH1 R132H inh inactive, rTrxR1 inhibitor 79µM and Apoferritin bind inactive.
Screening CCOC(=O)C[n+]1cccc(Br)c1 returned TrxR1 substrate inactive and rTrxR1 inhibitor inactive.
Screening COc1cc(Cl)nn(-c2ccccc2)c1=O returned GALK inhibitor inactive, TrxR1 substrate inactive, PKM2 activator inactive, IDH1 R132H inh inactive, rTrxR1 inhibitor inactive and Apoferritin bind inactive.
C=C(C)C1(O)OC(=O)C=C1OC (configuration not stated) was read as GALK inhibitor inactive, TrxR1 substrate inactive, PKM2 activator inactive, IDH1 R132H inh inactive, rTrxR1 inhibitor 14µM and Apoferritin bind inactive.
For O=S1(=O)CCOC[C@H](c2ccccc2)N1Cc1ccc(F)cc1 the results were TrxR1 substrate inactive and rTrxR1 inhibitor inactive.
`COC(=O)c1ccccc1NC(=O)c1nc(S(=O)(=O)Cc2ccccc2F)ncc1Cl` gave TrxR1 substrate inactive, IDH1 R132H inh inactive, rTrxR1 inhibitor inconclusive and Apoferritin bind inactive.
Screening Cc1ccc(CSc2nc3c(c(=O)[nH]2)C(c2cccc(F)c2F)CC(=O)N3)cc1 (configuration not stated) returned TrxR1 substrate inactive, IDH1 R132H inh inactive, rTrxR1 inhibitor inactive and Apoferritin bind inactive.
Screening COc1ccc(/C=N/Nc2nc(-c3ccc(C)cc3)c(NC(C)=O)s2)cc1OC returned GALK inhibitor inactive, TrxR1 substrate inactive, PKM2 activator 10µM, IDH1 R132H inh inactive, rTrxR1 inhibitor inactive and Apoferritin bind inactive.
Screening CC(C)c1[nH]nc2c1C(Cc1ccccc1)C(C#N)=C(N)O2 (configuration not stated) returned GALK inhibitor inactive, TrxR1 substrate inactive, PKM2 activator inactive, IDH1 R132H inh inactive, rTrxR1 inhibitor 17.8µM and Apoferritin bind inactive.
O=C(O)CCCN1C(=O)/C(=C/C=C/c2ccco2)SC1=S was read as GALK inhibitor inactive, TrxR1 substrate inactive, PKM2 activator inactive, IDH1 R132H inh inactive, rTrxR1 inhibitor 35µM and Apoferritin bind inactive.
For O=S(=O)(c1ccccc1)c1nc(-c2ccccc2)oc1N1CCCC1 the results were GALK inhibitor inactive, TrxR1 substrate inactive, PKM2 activator inactive, IDH1 R132H inh inactive, rTrxR1 inhibitor inactive and Apoferritin bind inactive.
CCOc1ccccc1NC(=O)Cn1c(=O)n(CCC(=O)NCc2ccc3c(c2)OCO3)c(=O)c2ccccc21 was read as TrxR1 substrate inactive, IDH1 R132H inh inactive, rTrxR1 inhibitor inactive and Apoferritin bind inactive.
For O=S(=O)(Nc1ccccc1)c1ccc(-c2csnn2)cc1 the results were GALK inhibitor inactive, TrxR1 substrate inactive, PKM2 activator 14µM, IDH1 R132H inh inactive, rTrxR1 inhibitor inactive and Apoferritin bind inactive.
`CC(=O)c1c(C)oc2c(Br)cc(NS(=O)(=O)c3ccc(Br)cc3)cc12` gave TrxR1 substrate inactive, IDH1 R132H inh inactive, rTrxR1 inhibitor inactive and Apoferritin bind inconclusive.
`CCOC(=O)N1CCN(c2ccc([N+](=O)[O-])cc2)CC1` gave GALK inhibitor inactive, TrxR1 substrate inactive, PKM2 activator inactive, IDH1 R132H inh inactive, rTrxR1 inhibitor inactive and Apoferritin bind inactive.
Screening COc1ccccc1CNC(=O)C1CCN(S(=O)(=O)c2c(C)noc2/C=C/c2cccs2)CC1 returned TrxR1 substrate inactive, IDH1 R132H inh inactive, rTrxR1 inhibitor inactive and Apoferritin bind inactive.
For COc1cc([N+](=O)[O-])ccc1NC(=O)CSc1nccn1C the results were GALK inhibitor inactive, TrxR1 substrate inactive, PKM2 activator 13µM, IDH1 R132H inh inactive, rTrxR1 inhibitor inactive and Apoferritin bind inactive.
O=C(Cn1cnc2ccccc2c1=O)OCC(=O)c1ccc2c(c1)OCCO2 was read as GALK inhibitor inactive, TrxR1 substrate inactive, PKM2 activator inactive, IDH1 R132H inh inactive, rTrxR1 inhibitor inactive and Apoferritin bind 16µM.
`Cc1ccc(CN(C)C(=O)C2CCCN2C(=O)c2cccs2)o1` (configuration not stated) gave GALK inhibitor inactive, TrxR1 substrate inactive, PKM2 activator 14µM, IDH1 R132H inh inactive, rTrxR1 inhibitor 10µM and Apoferritin bind inactive.
`Cc1ccc(N(Cc2cc(=O)[nH]c3ccccc23)C(=O)CCl)c(C)c1` gave GALK inhibitor inactive, TrxR1 substrate inactive, IDH1 R132H inh inactive, rTrxR1 inhibitor 79µM and Apoferritin bind inactive.
CCOC(=O)c1c(-c2ccc(C)o2)csc1NC(=O)CSc1nnc(C)s1 was read as GALK inhibitor inactive, TrxR1 substrate inactive, PKM2 activator 12.6µM, IDH1 R132H inh inactive, rTrxR1 inhibitor 8.91µM and Apoferritin bind inconclusive.
For COc1ccc(C(=O)NC(=S)Nc2ccc(S(=O)(=O)Nc3cc(OC)ncn3)cc2)cc1 the results were GALK inhibitor inactive, TrxR1 substrate inactive, PKM2 activator inactive, IDH1 R132H inh inactive, rTrxR1 inhibitor 45µM and Apoferritin bind inactive.
Screening N#CC1=C(N)C(C#N)(C#N)C(c2cccnc2)C2CC(c3ccccc3)CC=C12 (configuration not stated) returned GALK inhibitor inactive, TrxR1 substrate inactive, PKM2 activator inactive, IDH1 R132H inh 13µM, rTrxR1 inhibitor inconclusive and Apoferritin bind inactive.
